Test results taken from ChEMBL document CHEMBL4513216, “Probing the Open Global Health Chemical Diversity Library for Multistage-Active Starting Points for Next-Generation Antimalarials” (ACS Infect Dis, 2020).
Hit rate of the full screen: of about 69,000 compounds, about 8,600 (12%) showed an effect of 50% or more. The sample holds strong results, similar compounds and a random draw of the others, so the mix is not that of the screen.

The molecules below were run on Plasmodium berghei (assay: Screen against P. berghei liver stage (PbLuc), transformed with Luciferase, at 10uM). Settings: tested at 10 uM.
Format: functional, HepG2

Structure (SMILES)	INHIBITION
CC(CNC(=O)CCCn1cncn1)N1CCc2ccccc2C1 (stereo unspecified)	69.7%
O=C(NC1CCN(c2ccccc2Br)C1)c1c[nH]nn1 (stereo unspecified)	34.2%
Cn1cc(CCNC(=O)N2CCCC(Cc3nccn3C)C2)cn1 (stereo unspecified)	33%
COc1nccnc1N1C[C@H]2CC[C@@H](C1)N(CC=C(C)C)C2=O	6.83%
CN1CCOC[C@H]1c1nc(-c2cccc(F)c2)c[nH]1	9.51%
Cc1ncncc1-c1ccnc(N(C)C)n1	4.08%
CN1CCN(c2ccc(NCc3ccc(OC(F)(F)F)cc3)cn2)CC1	83.2%
CO[C@H]1CC[C@H]2[C@H]1OCCN2Cc1ccc(F)cc1	-40.9%
CN(Cc1cc(C(C)(C)C)n[nH]1)C(=O)c1ccccc1C1CCNC1 (stereo unspecified)	-23.2%
COc1ccc(-c2csc3c2c(N)nc(=O)n3CCCN(C)C)cc1	60.1%
CC(C)(C)CNCC1(O)CCCN(Cc2ccccc2F)C1=O (stereo unspecified)	7.17%
c1coc(CN2CCO[C@H]3[C@H](OCC4CCCC4)CC[C@@H]32)c1	47.4%
CCN1CC[C@@]2(C(=O)N3CCOCC3)CCN(C(=O)CC(C)C)CC[C@@H]12	11.2%
N#Cc1cc(F)c(NCc2ccc(F)cc2)c(F)c1	51.7%
CC(C)N(C)Cc1cnc2n1CCN(Cc1ccsc1)C2	21.4%
Cn1cc(C2COC3(CCN(C(=O)c4ccn(C)n4)CC3)C2)cn1 (stereo unspecified)	41.6%

Structure (SMILES)	INHIBITION
O=C(c1ccccn1)N1C[C@H]2CC[C@@H](C1)N(C(=O)CCc1ccsc1)C2	-16.5%
CS(=O)(=O)NCc1cncc2c1CCN(C(=O)c1cccnc1)C2	4.57%
O=C(CCO)N1C[C@@H]2CC[C@H]1CN(C1Cc3ccccc3C1)C2	-43.5%
CCOCC(=O)NCC1CCN(Cc2ccsc2)CC1	60%
O=C(Nc1ccccc1)[C@H]1C[C@H]2CN(S(=O)(=O)c3ccccc3)C[C@@H]1O2	5.96%
Cc1cc(S(=O)(=O)N2CCCc3ccccc32)sc1C(=O)O	37.1%
CC(C)CCN(C(=O)c1ccc(-n2ncc(C#N)c2N)cc1)C1CC1	19.5%
CCCn1cc(S(=O)(=O)N[C@H]2CN(CC(N)=O)C[C@@H]2C2CC2)cn1	37.7%
CNS(=O)(=O)c1ccc(CNC(=O)N(C)C(C)COC)cc1 (stereo unspecified)	44.9%
CC(C)N(CCNCc1ccc(C#N)cc1)C1CC1	-8.45%
CCc1nc(C2CCCN(C(=O)c3cccc(Cl)c3)C2)no1 (stereo unspecified)	-19.9%
CCCNc1c(NC(=O)NCCCOC)c(=O)oc2ccccc12	-13.6%
Cc1cc2nc(CN(C)c3ccc(Cl)cc3)cc(=O)n2o1	56%
CC(C)Cn1cc(NC(=O)N2CCCC2)cn1	-37.8%
CSc1nccc(N2C[C@@H](CN3CCCCC3)[C@@H](CO)C2)n1	55.7%
